Bioassay records as filed in PubChem.
CFTR F508del cor = correctors of CFTR F508del function in bronchial epithelial cells | CFBE cells, YFP halide quenching; stimulated with forskolin plus potentiator P3; % fluorescence drop versus neutral controls | activity (quench increase), % at 7.58 µM | hit rate 0.36% among 350,000;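 active means mean added fluorescence quench of at least 8% versus neutral control, with both replicates also reaching 8%; inconclusive means only one of the mean or replicate conditions met; inactive means mean below 8% and not both replicates reaching 8%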;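 further: cells transiently co-express mutant CFTR-F508del with the halide-sensitive YFP; corrector assay measuring rescue of mutant channel to the surface after 24 h compound exposure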
GSIS activator = primary screen for activators of insulin secretion dependent on glucose, INS-1E cells, GLuc reporter luminescence | AID 743287 | hit rate 0.61% among 370,000 | activation, % at 16.6 µM | INS-1E GLuc reporter insulin secretion, 2-3 h;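 active means lowest replicate activation of at least 40%, so every replicate reaches that level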;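 further: 0% = median of neutral control wells and 100% = median of IBMX positive control wells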
Env fusion inh = inhibitors of HIV Env-mediated cell fusion. HeLa-JRFL Env/CEM21 cell fusion, luciferase. inhibition, % at 12.3 µM. hit rate 1.1% among 360,000. AID 651610;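 active means mean replicate inhibition score of at least 50 and every replicate individually at or above 50; inconclusive means only one of the two criteria met; inactive means mean below 50 and not all replicates reaching 50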;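 further: 0% = plate neutral controls and 100% = maraviroc near 300 nM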
PGC1a acetyl inh = lowers PGC1a acetylation signal in U2OS cells; inhibition, % at 15.6 µM; hit rate 0.17% among 350,000; AlphaScreen anti-acetyl-lysine; with virally co-expressed GCN5 acetyltransferase;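 active means every replicate shows inhibition of at least 40%; inconclusive means mean inhibition at least 40% but some replicate below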;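 further: 0% = neutral control wells and 100% = positive control wells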
EWS-Fli block = EWS/Fli transcriptional activity inhibition; A673 NR0B1-luciferase reporter, viability-normalised; inhibition, % at 12.6 µM; hit rate 0.67% among 350,000;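 active means mean inhibition of at least 50% after viability correction, with every replicate also passing that limit; inconclusive means mean reaches 50% but only one of two replicates passes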;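 further: firefly luciferase signal divided by Alamar Blue viability fluorescence both relative to DMSO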
PAX8 reporter = PAX8 transcriptional activity inhibition. hit rate 1.2% among 360,000. RMG-I TPO-luciferase reporter, SteadyGlo, 24 h. inhibition, % at 12.6 µM;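 active means mean replicate inhibition at least 60% with every replicate also reaching 60%; inconclusive means only one of the two criteria is met; inactive means mean below 60% and not all replicates reaching 60%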;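 further: luciferase light reporting Pax8 driven TPO promoter activity; plate controls were median of neutral control wells for no effect and mitoxantrone controls for full effect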
* = called active by the depositor; u = inconclusive; x = no result given; [ ] = remark or other dose. In the library only some 2.7% were active in any assay of this set; here they are far more common.

SMILES	CFTR F508del cor	GSIS activator	Env fusion inh	PGC1a acetyl inh	EWS-Fli block	PAX8 reporter
CC(=O)N(C)C[C@H]1Oc2ncc(-c3cncnc3)cc2C(=O)N([C@@H](C)CO)C[C@H]1C	-1	8	1[16.7 µM]	20	1	x
CCC[C@@H](CN[C@@H](CNC)[C@H](C)CC)NCC1CCC(C(C)(C)C)CC1 (stereo not given in full)	-1	-42	13	-15	56*	93*
Cc1ccc(C2(C)CC(C)(C)N(C(=O)CSc3nnc(C)s3)c3ccccc32)cc1 (stereo not given)	x	-35	26	1	x	15
O=c1c2ccccc2sn1-c1cccc(Cl)c1	-3	-18	-3	x	3	-11
CCCC(=O)Nc1ccc2c(c1)OC[C@H](C)N(Cc1ccccn1)C[C@@H](C)[C@H](OC)CN(C)C2=O	-3	11	2[16.7 µM]	-1	-1	11
COc1ccc(-c2ccc3c(c2)[C@@H]2[C@@H](CCN2C(=O)NC2CCCCC2)[C@H](CO)N3C)cc1	1	-3	x	31	-6	82*
CN(C(=O)c1ccccc1C(=O)OCC(=O)Nc1ccc(S(N)(=O)=O)cc1)c1ccccc1	8.2*	8	-4	9	3	4
CO[C@H](CN(C)Cc1cc(F)ccc1F)[C@@H](C)CN([C@@H](C)CO)S(=O)(=O)c1ccc(F)cc1	-1	-1	10[16.7 µM]	-25	3	20
CCN1C(=O)c2cccc3c(N)ccc(c23)C1=O	19*	2	-5	x	1	22
CN(C)c1ccc(NC(=O)CN2CCC(O)(c3ccccc3)CC2)cc1	1	17	21	1	0	23
CC(C)NC(=O)N(C)C[C@H]1Oc2cc(C#CC3CC3)ccc2S(=O)(=O)N([C@@H](C)CO)C[C@H]1C	0	-8	-36[16.7 µM]	9	3	x
NC(Cc1ccc(F)cc1)c1csc(Nc2ccc(C(F)(F)F)cn2)n1 (stereo not given)	0	-29	71*	0	-2	8
CCCNC(=O)C[C@H]1C[C@H]2c3cc(NC(=O)CN(C)C)ccc3O[C@H]2[C@@H](CO)O1	-2	1	80*[16.7 µM]	-2	-2	-1
CCOc1cc(/C=C2\SC(=S)N(NS(=O)(=O)c3ccccc3)C2=O)ccc1O	2	10	-1	7	10	4
O=C(Nc1cccc(F)c1)N1CC(=O)N2[C@H](C1)[C@@H](c1ccc(Br)cc1)[C@@H]2CO	-2	-16	x	-4	1	0
COc1ccc(S(=O)(=O)N(C)C[C@@H]2OCCCC[C@H](C)Oc3ccc(NS(=O)(=O)c4ccc(C)cc4)cc3C(=O)N([C@@H](C)CO)C[C@H]2C)cc1	-1	-21	-6[16.7 µM]	3	15	7
CNc1ncnc(Sc2nc(N)nc3nc[nH]c23)c1[N+](=O)[O-]	-12	x	21	2	64*	95*
c1ccc(-c2cn3nc(-c4ccccc4)sc3n2)cc1	x	x	x	9	x	x
O=C(Nc1nc(-c2cccs2)cs1)c1ccc([N+](=O)[O-])o1	-15	x	x	29	-4	67*
C[C@@H]1CN([C@@H](C)CO)C(=O)c2c(c3ccccc3n2C)-c2ccccc2CO[C@@H]1CN(C)Cc1ccccc1	x	-28	x	x	x	x
CCCc1ccc(C(O)c2ncc(-c3cccc(F)c3)[nH]2)cc1 (stereo not given)	0	-13	36	43*	-33	-62
C[C@@H]1CCCCO[C@@H](CN(C)C)[C@@H](C)CN([C@@H](C)CO)C(=O)c2cc(NC(=O)C3CCCCC3)ccc2O1	-3	4	8[16.7 µM]	29	-10	-3
COc1ccc(COC(=O)c2cc([N+](=O)[O-])ccc2N2CCOCC2)cc1F	5	-8	x	x	49	96*
O=C(NC1CCCCC1)C(c1cccnc1)N(C(=O)CCl)c1cccc(Cl)c1 (stereo not given)	2	6	x	-15	58*	29
COc1cc2c(cc1OC)CN(C(=O)Cc1ccccc1)CC2	0	63*	-3	6	7	8
SMILES	CFTR F508del cor	GSIS activator	Env fusion inh	PGC1a acetyl inh	EWS-Fli block	PAX8 reporter
COCC(=O)N1C[C@H]2[C@@H](c3ccccc31)[C@H](CO)N2C(=O)C1CCOCC1	3	0	x	-1	0	-8
CCOC(=O)CC1(CC)Oc2ccccc2N1S(=O)(=O)c1ccc(C)cc1 (stereo not given)	3	-19	64*	x	5	10
Cc1noc(C)c1S(=O)(=O)N(C)C[C@@H]1OCCCC[C@H](C)Oc2ccc(NS(=O)(=O)c3ccc(Cl)cc3)cc2C(=O)N([C@H](C)CO)C[C@@H]1C	0	-11	-37[16.7 µM]	-18	13	87*
NS(=O)(=O)c1ccc(CCNc2nc3c(-c4cccc(F)c4)nnn3c3ccccc23)cc1	x	59*	-217	-3	x	24
CN1c2ccc(-c3cccc(F)c3)cc2[C@@H]2[C@@H](CCN2S(=O)(=O)c2cccc(F)c2)[C@@H]1CO	-1	-14	x	1	2	-3
COc1ccc(C(C#N)=Cc2ccc(OC)c(OC)c2)cc1	0	80*	-29	1	-43	-49
CO[C@H]1CN(C)C(=O)c2ccc(NC(=O)C3CCC3)cc2OC[C@@H](C)N(Cc2cccnc2)C[C@H]1C	2	4	x	x	0	-5
O=C(c1ccccc1)N1CCCc2ccccc21	x	27	x	-12	x	x
O=C1N(c2ccccc2)c2ccccc2C1(O)C(F)(F)F (stereo not given)	4	-3	12	-4	-13	12
Nc1cc2ccncc2c2ccccc12	x	-10	62*	u	38	-45
COc1ccc(N(C(=O)/C=C/C(=O)Nc2cc(C)on2)C(C(=O)NC2CCCC2)c2ccccc2C)cc1 (stereo not given)	0	-23	25	x	4	71*
COc1ccc(C(CC(=O)Nc2ncccc2C)N2Cc3ccccc3C2=O)cc1 (stereo not given)	-4	17	-2	-13	-5	18
CC(=O)N(C1=C(Cl)C(=O)c2ccccc2C1=O)C1CCCCC1	-6	68	22	31	55*	99*
C[C@H]1CN([C@@H](C)CO)S(=O)(=O)c2ccc(/C=C/c3ccccc3)cc2O[C@@H]1CN(C)C(=O)Nc1cc(F)ccc1F	4	3	-12[16.7 µM]	-4	-5	-18
CCCC(=O)Nc1ccc2c(c1)OC[C@@H](C)N(Cc1cccc(F)c1)C[C@@H](C)[C@H](OC)CN(C)C2=O	5	-25	x	4	5	3
Cc1ccc(Cn2ncc3c(N4CCN(c5ccc(C)cc5)CC4)ncnc32)cc1	x	x	91*	5	x	x
